Screening results: PubChem BioAssay, National Center for Advancing Translational Sciences (NCATS)
12-LOX inh: blocks human arachidonate 12S-lipoxygenase; P18054; purified 12hLO, xylenol orange hydroperoxide absorbance; Potency, µM (series often up to 108 µM), for inactives: at the highest dose activity change, negative = inhibition, hits mostly inhibitors; 1.1% of 580,000 active; AID 1671190; also: potency is read from the fitted curve at half-maximal effect
Target sequence (P18054 whole entry, looked up): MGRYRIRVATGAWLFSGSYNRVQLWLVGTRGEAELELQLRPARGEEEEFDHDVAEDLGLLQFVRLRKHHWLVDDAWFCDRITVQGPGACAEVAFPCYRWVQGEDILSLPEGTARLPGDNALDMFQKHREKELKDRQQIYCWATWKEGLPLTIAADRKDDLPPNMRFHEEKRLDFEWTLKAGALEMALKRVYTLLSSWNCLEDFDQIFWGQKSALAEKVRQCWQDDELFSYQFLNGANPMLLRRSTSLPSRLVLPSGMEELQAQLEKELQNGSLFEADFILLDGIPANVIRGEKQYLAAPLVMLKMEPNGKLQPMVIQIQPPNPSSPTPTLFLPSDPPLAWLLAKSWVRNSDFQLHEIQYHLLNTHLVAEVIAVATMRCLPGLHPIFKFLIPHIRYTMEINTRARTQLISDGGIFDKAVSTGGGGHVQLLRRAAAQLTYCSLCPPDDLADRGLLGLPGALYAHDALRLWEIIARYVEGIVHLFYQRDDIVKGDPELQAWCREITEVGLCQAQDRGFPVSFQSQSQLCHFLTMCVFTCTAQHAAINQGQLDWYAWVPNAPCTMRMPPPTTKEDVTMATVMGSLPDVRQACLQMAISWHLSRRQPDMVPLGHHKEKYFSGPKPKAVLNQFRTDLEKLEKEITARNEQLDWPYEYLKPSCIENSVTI
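Purified human 12hLO at 150 nM in 25 mM Hepes, 0.01% Triton X-100, pH 7.0, preincubated 15 min at room temperature with compound. Reaction started with 40 uM arachidonic acid, 30 min at room temperature. Hydroperoxide measured by Fe-xylenol orange, 573/405 nm absorbance ratio.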
IL1B secr inh: inhibitors of inflammasome signaling (IL-1 beta secretion); THP-1 LPS/ATP IL-1B secretion, AlphaLISA, 16 h; stronger effect = lower value; activity change, % at 57.5 µM; 4.7% of 360,000 active; AID 743279; in the data active = activity change below about -50%; inconclusive = mostly about -30% to -49%
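THP-1 cells pretreated 1 hr with compounds (up to 57.5 uM final), then stimulated with LPS (250 ng/mL final) plus ATP (1.25 mM final); secreted IL-1B measured by AlphaLISA after 16 hr, decreased signal indicating inhibition.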
HT1080NT lethal: kills 2HG-producing HT-1080-NT fibrosarcoma cells; HT-1080-NT fibrosarcoma viability, CellTiter-Glo ATP luminescence, 48 h; Potency, µM (series often up to 46.1 µM), for the others: at the highest dose activity, negative = less viability, actives largely listed as cytotoxic; 1.6% of 360,000 active;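 also: NT is the 2HG producing partner of a matched IDH1 knockdown line; potency is read from the fitted curve at half-maximal effect; 0% = DMSO-treated cells and -100% = media-only wells without cells; nearly all actives have a fitted effect of over 55% in size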
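A 48-hour cytotoxicity screen used HT-1080-NT cells plated 2 hours before compound delivery. ATP-based CellTiter-Glo luminescence measured viability, normalized to DMSO and no-cell controls.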
TDP1 cell CPT: DT40-hTDP1 cell growth loss with CPT. chicken DT40 Tdp1-/-;hTDP1 cells + 20 nM CPT, ATP luminescence, 48 h. Potency, µM (titrated, usually from 46.2 µM), without a hit: at the highest dose activity change, negative = growth inhibition, hits mostly inhibitors. 12% of 420,000 active. AID 686979; also: potency is read from the fitted curve at half-maximal effect; nearly all actives have a fitted effect of over 55% in size
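Chicken DT40 Tdp1-/- cells stably complemented with human TDP1 were seeded at 400 cells/well in medium containing 20 nM camptothecin, exposed to pin-transferred compounds, and grown at 37 °C for at least 48 hr. Viability was read as ATP luminescence.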
DT40 TDP1 no CPT: qHTS for Inhibitors of human tyrosyl-DNA phosphodiesterase 1 (TDP1): qHTS in cells in absence of CPT; DT40 Tdp1-/- hTDP1 cells, no CPT, ATP luminescence, 48 h; AID 686978, 2013; Potency, µM (series often up to 46.2 µM), for inactives: at the top dose activity change, negative = growth inhibition, most hits filed as inhibitors; 15% of 420,000 active; also: potency is read from the fitted curve at half-maximal effect; nearly all actives have a fitted effect of over 55% in size
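Growth kinetics read by CellTiter-Glo luminescence after ≥48 hr at 37 °C. Cells: DT40 Tdp1-/- stably carrying human TDP1, 400 per well, compound exposure in the absence of CPT (DMSO vehicle).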
HT1080 IDH1KD tx: HT-1080 IDH1 knockdown cell toxicity (counter line); HT-1080 IDH1 knockdown viability, ATP luminescence, 48 h; Potency, µM (titrated, usually from 46.1 µM), for the others: at the highest dose activity, negative = toxicity, actives largely listed as cytotoxic; 2% of 360,000 active;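 also: potency is read from the fitted curve at half-maximal effect; 0% = DMSO wells and -100% = cell-free medium wells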
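Viability of IDH1-knockdown HT-1080 fibrosarcoma cells was assessed by CellTiter-Glo after 48 h at 37 °C with titrated compound; concentration-effect curves were classified by fit quality and response size.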
Numbers without * were called inactive; ? = inconclusive; · = not tested or not shown. The sample as a whole holds a higher share of hits than the screen did. Unless noted, calls follow the shape of the dose curve; as a rule, active = well fitted curve in the direction sought with a large enough effect; inconclusive = small, poorly fitted or top-dose-only effect, or another doubt; inactive = no such curve, though single readings can be large; an effect the other way counts as inactive or inconclusive. Unless noted, % is scaled to controls: 0 for no effect and ±100 for the full control effect.

SMILES	12-LOX inh	IL1B secr inh	HT1080NT lethal	TDP1 cell CPT	DT40 TDP1 no CPT	HT1080 IDH1KD tx
OC(CN1C2=NCCN2c2ccccc21)c1ccc(Br)cc1 (centres undefined)	0%	-62*	-17%	?	21µM*	-24%
Cc1ccc(OC(C)c2nc(-c3cccnn3)no2)cc1C (centres undefined)	-37%	·	·	·	·	·
CCc1nc2ccc(C(=O)N(CC)CCN(C)C)cn2c1N(C)Cc1ccc(OC)cc1	-22%	-24	-4%	-17%	-18%	-2%
CCOc1cccc(CC(=O)N2CCc3c([nH]c4ccccc34)C2c2ccc(Cl)cc2)c1OCC (centres undefined)	-28%	·	·	10µM*	15µM*	·
Cc1ccc(CNC(=O)c2ccc(S(=O)(=O)N3CCCCCC3)cc2)cc1	-6%	43	-14%	21µM*	4.1µM*	?
CC(C)C(OC(=O)c1cccs1)C(=O)NCc1ccco1 (centres undefined)	?	0	17%	?	?	7%
Cc1[nH]c2ccccc2c1N=Nc1ccc(F)cc1	?	?	21µM*	?	?	?
CCC1=Nc2cc(C(=O)NC(C)c3ccccc3)ccc2Sc2ccc(Cl)cc21 (centres undefined)	?	·	·	16µM*	?	·
O=C(NCCC1=CCCCC1)C1CCN(C(=O)c2ncn3c2COC(c2ccccc2)C3)CC1 (centres undefined)	53%	·	·	·	·	·
Cc1oc(-c2cccc(Cl)c2)nc1CN1CCC(C(=O)NCCCN2CCN(c3ccccc3F)CC2)CC1	5%	·	·	2.9µM*	3.7µM*	·
Cc1cnc(CC2CCCN(C(=O)CCc3c[nH]c4ccccc34)C2)n1C(C)C (centres undefined)	9%	·	·	·	·	·
CCc1cccc(NC(=O)c2c(C)oc3ncnc(N4CCCCC4)c23)c1	?	·	·	13µM*	9.2µM*	·
CC1CCC(NCCNC(=O)c2ccco2)CC1 (centres undefined)	2.8µM*	-7	10%	17%	12%	5%
O=C(Nc1cc(F)cc(F)c1)C1CC2CCCC(C1)C2=O (centres undefined)	-20%	·	·	·	·	·
Cc1ccc(CN2CCn3nnc(CCC(=O)NCc4ccccc4)c3C2)o1	-16%	·	·	·	·	·
O=C1CC(Sc2nnc(-c3ccccc3O)o2)C(=O)N1c1ccccc1 (centres undefined)	-4%	9	?	4.6µM*	4.6µM*	4.5µM*
CC(C)CNC(=O)CN(c1ccc(Cl)c(C(F)(F)F)c1)S(C)(=O)=O	7%	·	·	·	·	·
COc1ccc(-c2nnc(NC(=O)c3ccc([N+](=O)[O-])o3)o2)c(OC)c1	433%	-19	-1%	?	18µM*	-2%
O=C(Nc1ccc(OC(F)F)c(Cl)c1)c1cccc(OC(F)F)c1	·	-55*	?	?	?	?
Cc1ccc(C(=O)N/N=C/c2cn(Cc3ccccc3)c3ccccc23)cn1	75%	11	-18%	?	21µM*	-24%
CCOC(=O)c1cnc2c(OC)cccc2c1Oc1ccccc1	?	28	-3%	0%	-8%	4%
CN(C1CCCCC1)S(=O)(=O)c1ccc2c(c1)c(=O)c(C(=O)NCCc1ccccc1)cn2C	?	·	·	-16%	?	·
COc1cc(C(CCN2CCCCC2)c2c(OC)cc(OC)c3c(C)cc(=O)oc23)cc(OC)c1OC (centres undefined)	-2%	12	-6%	10µM*	10µM*	-12%
COc1ccccc1N1CCN([C@@H]2[C@H](O)[C@H](CO)O[C@@H]2CNC(C)C)CC1	20µM*	·	·	·	·	·
CCOC(=O)N1CCN(C(=O)c2ccc3c(c2)N=C(C)c2cc(Cl)ccc2S3)CC1	0%	-10	25%	?	12µM*	2%
SMILES	12-LOX inh	IL1B secr inh	HT1080NT lethal	TDP1 cell CPT	DT40 TDP1 no CPT	HT1080 IDH1KD tx
CN(/N=C/c1cccc(Br)c1)C1=NS(=O)(=O)c2ccccc21	8%	?	19%	?	23µM*	25%
CS(=O)(=O)N(CC(=O)Nc1ccc(F)c(F)c1)c1cccc([N+](=O)[O-])c1	6%	?	5%	1%	14%	0%
O=C(NNc1ccccc1[N+](=O)[O-])NC1CCCCC1	-8%	-6	-10%	-4%	-24%	0%
CCn1cc(C2N3CC4(CC)CN2CC(CC)(C3)C4=O)c2ccccc21 (centres undefined)	2%	·	·	?	18µM*	·
O=C(COC(=O)/C=C/c1ccc2c(c1)OCO2)NCc1ccc(F)cc1	7%	24	?	23µM*	21µM*	?
Cc1cnn(CC(=O)N2CCC(Cn3c(C)cnc3C3CC3)CC2)c1	16%	·	·	·	·	·
CCCCc1cc(=O)oc2cc(OCC(=O)NCc3ccncc3)ccc12	6%	·	·	·	·	·
CC(=O)Nc1ccc(NC(=O)c2ccc(S(=O)(=O)N(C)c3ccccc3)cc2)cc1	27%	0	-4%	?	?	2%
CCOc1cc(/C=C/C(=O)c2ccc(C)cc2)cc(Br)c1O	40µM*	·	·	·	·	·
O=C1N[C@@H](Cc2ccccc2)COC(=O)[C@H](Cc2ccc(F)cc2)CC/C=C/C[C@H]1CC(=O)N(CCO)Cc1ccccc1	0%	?	?	?	?	?
CN(CCCN1CCCCCC1)c1nc(-c2ccncc2)nc2c1cnn2C	83%	·	·	·	·	·
Nc1ncnc2c1ncn2C1O[C@H](CO)[C@@H](O)[C@@H]1O (some centres undefined)	14%	16	-2%	0.46µM*	0.21µM*	0%
COC(=O)c1sc(-c2ccc(C(C)(C)C)cc2)cc1NC(=O)CCC(=O)O	?	8	-23%	16µM*	?	-23%
CN1CCC(N(C)C(=O)c2cccc(S(=O)(=O)N3CCc4ccccc43)c2)CC1	-1%	-24	-8%	-15%	-8%	-5%
CC(C)CC(=O)N1CCCC(c2noc(COc3ccccc3)n2)C1 (centres undefined)	0%	·	·	·	·	·
Cn1c(NCc2cccc(Cl)c2)nc2ccccc21	3%	·	·	?	?	·
CCC1CCCCN1CCCNC(=O)c1ccc2c(c1)N(Cc1ccccc1)C(=O)c1ccccc1S2(=O)=O (centres undefined)	-17%	·	·	?	?	·
Cc1cc(C)n(CC(=O)Nc2ccc(C(=O)NCc3ccco3)cc2)c(=O)c1C#N	6%	·	·	·	·	·
C=CC[C@@H](CC(=O)N[C@H](CO)Cc1ccccc1)C(=O)N[C@H](COC(=O)[C@@H](CC=C)CC(=O)OC(C)(C)C)Cc1ccccc1	-10%	-52*	-18%	?	?	-22%
C[C@@H]1CN([C@@H](C)CO)C(=O)CCCn2cc(nn2)CO[C@H]1CN(C)S(=O)(=O)c1ccc(-c2ccccc2)cc1	-2%	34	1%	9.2µM*	6.5µM*	8%
